Glyco luc inh = blocks N-linked glycosylation in D54 reporter cells; D54 ERlucT glycosylation luciferase reporter, 24 h; percent of 100 nM tunicamycin response; reporter increase, % at 12.5 µM; actives 0.23% (n = 360,000); AID 588692;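 active means mean luciferase reporter signal, scaled so untreated is 0 and the glycosylation-blocking control 100, at or above a set limit in every replicate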;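 further: luciferase carries N-glycosylation sites so blocking glycosylation raises the light; 0% = median of neutral control wells and 100% = median of 100 nM tunicamycin wells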
Casp6 inh = inhibitors of human caspase-6; purified caspase-6, Z-VEID-R110 cleavage fluorescence; inhibition, % at 12.5 µM; actives 0.53% (n = 350,000); AID 686996;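 active means mean inhibition across replicates at least about 35%, with every replicate also reaching that limit, limit read from the data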;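 further: 0% = median of neutral control wells and 100% = no fluorescence left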
NSD2 HMT inh = blocks human histone methyltransferase NSD2. NSD2 peptide methylation, AlphaScreen, 120 min. inhibition, % at 12.5 µM. actives 0.54% (n = 310,000). AID 743445. O96028; in the data active means inhibition above about 50%
SUMO Mot1 rescue = SUMOylation pathway inhibition by Mot1-301 growth rescue | S. cerevisiae Mot1-301 growth rescue, ATP luminescence, 38.5C; percent above DMSO median, 100 means doubled | growth rescue, % at 18.8 µM | actives 1% (n = 320,000) | AID 2716;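 active means every valid replicate shows activation above 250% relative to neutral control wells; inactive means the rest, any valid replicate at or below 250%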;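 further: OY570 slx delta 5 strain wells were the positive control but not used for scaling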
CDK5 p35 inh = inhibitors of human CDK5/p35 kinase; AID 488839; Recombinant CDK5/p35, ADP-Glo luminescence, 60 min; Q00535+Q15078; actives 0.01% (n = 330,000); inhibition, % at 10 µM;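 active means highest replicate inhibition of at least 50% and at least 75% of replicates reaching 50%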;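 further: plate controls were DMSO neutral control for no effect and GW8510 at 10 µM for full effect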
ALR H2O2 inh = human ALR oxidase inhibition via reduced H2O2; P55789; purified ALR, DTT oxidation, H2O2 HRP-luminol luminescence; inhibition, % (test concentration not listed); actives 3.8% (n = 290,000); AID 485317;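 active means mean replicate inhibition above about 79%, with every replicate also reaching it, limit read from the data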
An asterisk follows results filed as active; / = not tested or not shown. This is a sample that favours compounds with a hit; in the whole collection about 3.9% have one here.

SMILES | Glyco luc inh | Casp6 inh | NSD2 HMT inh | SUMO Mot1 rescue | CDK5 p35 inh | ALR H2O2 inh
C[C@@H]1CN([C@@H](C)CO)C(=O)c2cc(NC(=O)Cc3ccccc3)ccc2O[C@@H]1CN(C)Cc1ccc(Cl)c(Cl)c1 | / | 1 | / | / | / | /
C/C=C/c1ccc([C@H]2[C@@H](CO)N(S(C)(=O)=O)C23CN(C(=O)CC)C3)cc1 | / | -1 | / | / | / | /
C/C(=N\NC(=O)c1ccc(Cl)cc1)c1cccc(NC(=O)c2cccnc2)c1 | -1 | / | -3 | 183 | 2 | /
O=S(=O)(Nc1ccc(O)cc1)c1cccc2cccnc12 | -1 | 2 | / | 319 | 1 | 101*
COc1ccc(CN(C)C[C@@H]2OCCCC[C@H](C)Oc3ccc(NC(=O)Nc4ccc(F)cc4)cc3C(=O)N([C@@H](C)CO)C[C@H]2C)cc1 | / | 0 | / | / | / | /
CCC(=O)N(C1=C(NC(C)C)C(=O)c2ccccc2C1=O)C(C)C | 7 | 44* | 70* | -8 | 1 | -18
O=C(O)CSC1CC(=O)N(c2ccc(Cl)c(Cl)c2)C1=O (centres undefined) | 4 | / | 0 | 850 | 0 | 98*
Cc1ccc(NCc2nnc(SCC(N)=O)o2)c(C)c1 | 1 | 2 | -1 | 32 | 0 | 39
CCc1ccc(-c2nc(CSCC(=O)N3CCN(c4ccccn4)CC3)c(C)o2)cc1 | 1 | / | 10 | 4 | 0 | 85*
C=CCn1c(-c2cccc([N+](=O)[O-])c2)n[nH]c1=S | 2 | / | 0 | -8 | 0 | 96*
COC(=O)[C@@H]1[C@@H](CO)[C@@H]2Cn3c(ccc(-c4cccc(OC)c4)c3=O)[C@@H]2N1Cc1nccs1 | / | -3 | / | / | / | /
O=C(CSc1nnc(-c2ccco2)c(-c2ccco2)n1)Nc1ccccc1 | 0 | / | 11 | / | -1 | 99*
O=C(CSc1nc2[nH]ncc2c(=O)[nH]1)Nc1ccc(Cl)c(Cl)c1 | 0 | 2 | 0 | -2 | 1 | 0
CCOC(=O)/C=C1\CC(C(=O)OCC)Oc2ccccc21 (centres undefined) | 1 | 0 | / | / | 2 | /
CC(=O)C1=C(O)C(=O)N(c2ccc(O)cc2)C1c1ccc(Cl)cc1 (centres undefined) | 1 | 1 | 2 | -2 | -1 | 81*
COc1ccc2c(c1)[C@H]1[C@H](CO2)[C@H](c2ccccc2)[C@]2(C)C(=O)Nc3cc(Cl)ccc3C(=O)N12 | 64* | / | / | 107 | 0 | /
C=CCn1c(SCC(=O)Nc2ccc(OC)cc2)nc2c([nH]c3ccccc32)c1=O | / | -2 | 10 | 11 | 1 | -1
N#Cc1c(NC(=O)CSc2ncn[nH]2)sc2c1CCCCC2 | -13 | / | 0 | -27 | 0 | 3
Cc1ccc(-c2ccc(/C=N/NC(N)=S)o2)cc1 | 3 | 13 | 2 | 69 | 0 | -6
C[C@H](O)C#Cc1cnc2c(c1)C(=O)N([C@H](C)CO)C[C@H](C)[C@H](CN(C)Cc1ccccn1)O2 | / | 2 | / | / | / | /
COc1ccc(OCC(=O)NCCCn2ccnc2)cc1 | 0 | -11 | -1 | 186 | 0 | 0
O=C(OCC(=O)N1CCCCC1)c1ccc2c(c1)C(=O)N(Cc1ccco1)C2=O | 1 | 3 | 5 | 19 | 2 | 2
C/C(=N\NC(=O)c1cccc(O)c1)c1ccc(NC(=O)Cc2ccccc2)cc1 | 1 | 4 | / | 1 | -2 | -1
O=C(CSCc1cnn(-c2ccccc2)c1-n1cccc1)NCc1ccccn1 | 1 | / | 1 | -18 | 4 | 81*
C(=C\c1ccccn1)/c1ccncc1 | 1 | -1 | -6 | 5 | 0 | 0
SMILES | Glyco luc inh | Casp6 inh | NSD2 HMT inh | SUMO Mot1 rescue | CDK5 p35 inh | ALR H2O2 inh
CC1CCCN(C2=C(NS(=O)(=O)c3ccc(Cl)cc3)C(=O)c3ccccc3C2=O)C1 (centres undefined) | 1 | / | 47 | 4 | 1 | -21
CNC[C@@H]1Oc2c(NC(=O)Nc3ccc(C(F)(F)F)cc3)cccc2C(=O)N([C@@H](C)CO)C[C@@H]1C | / | 1 | / | / | / | /
CNC[C@@H]1Oc2cc(-c3cccc(C(=O)N(C)C)c3)ccc2S(=O)(=O)N([C@H](C)CO)C[C@H]1C | / | -1 | / | / | / | /
CN1CCN(c2ccc(NC(=O)c3cccc(S(=O)(=O)N4CCCC4)c3)cc2)CC1 | 3 | -75 | 3 | 71 | 2 | -6
Cc1cccc(C(=O)NC(=S)NNC(=O)c2ccc(Cl)cc2)c1 | 3 | / | 14 | -13 | -1 | 96*
COc1ccc(C(=O)N2CCCC(Nc3ccc(C)c(C)c3)C2)c(OC)n1 (centres undefined) | 0 | 1 | 3 | -4 | -1 | 83*
NC(=O)c1c(NC(=S)Nc2ccc(F)cc2)sc2c1CCCC2 | 3 | 5 | -1 | 25 | 3 | 90*
Nc1ccc(-c2nc3ccc(N)cc3s2)cc1 | -15 | -2 | / | 6 | 3 | 99*
C/C=C/c1cnc2c(c1)C(=O)N([C@H](C)CO)C[C@H](C)[C@H](CN(C)C(=O)Cc1ccccn1)O2 | / | 0 | / | / | / | /
CCCCNC(=O)C1C(c2ccc(C(F)(F)F)cc2)=Nc2ccccc2N1C(=O)c1ccc2nc(C)[nH]c2c1 (centres undefined) | / | 40* | / | / | / | /
Cc1c(OCC(=O)N2C[C@H]3C[C@@H](C2)c2cccc(=O)n2C3)ccc2c3c(c(=O)oc12)CCCC3 | -5 | 0 | / | 214 | 3 | -2
Cc1ccc(Cc2c(C3CCCCC3)nc3ccc(Br)cn23)cc1 | 2 | -3 | / | / | / | /
O=C(COc1cccc2cccnc12)N/N=C/c1ccc(O)cc1 | 2 | / | -3 | -11 | 0 | 99*
O=C(C[C@@H]1C[C@H]2c3cc(NC(=O)c4ccc5c(c4)OCO5)ccc3O[C@H]2[C@H](CO)O1)NCC(F)(F)F | / | 2 | / | / | / | /
COc1ccc(NC(=O)CSc2nnc(-c3cccnc3)o2)c(OC)c1 | 1 | -1 | 1 | 5 | -2 | 98*
Cc1ccc(NCCN(C)C)c2c(=O)c3cc(O)ccc3sc12 | 62* | -79 | -1 | / | 1 | /
Cc1noc(C)c1S(=O)(=O)NCCN1CCN(c2ccccc2)CC1 | 1 | / | -1 | 15 | -5 | 86*
CCN(c1ccc(C(=O)CSc2nnc(C3CC3)n2C2CC2)cc1)S(C)(=O)=O | -1 | -2 | -4 | 3 | 0 | 96*
C=CCN1c2ccccc2[C@]23C[C@@H](C(=O)OC)N(C(=O)c4cc(C)oc4C)C2=NC(C(=O)OC)=C(C(=O)OC)[C@H]13 | / | / | / | 1 | / | -10
COc1ccc2c3c(n(C)c2c1)[C@H](CO)N(C(C)=O)CC31CN(C(=O)Nc2ccccc2F)C1 | / | 0 | / | / | / | /

Compound activity from PubChem BioAssay.
